Only some compounds are listed: those with a hit (about 2.9% of all), similar ones and a draw of the others.
EPAC1 ag val = validation of human EPAC1 agonists; hit rate 1% among 16,000; EPAC1 Rap1b BODIPY-GDP exchange, fluorescence; Potency, µM, inactives show max response, positive = active, most hits filed as activators; also: nearly all actives have a fitted effect of over 70% in size
Target sequence (O95398 whole entry, looked up): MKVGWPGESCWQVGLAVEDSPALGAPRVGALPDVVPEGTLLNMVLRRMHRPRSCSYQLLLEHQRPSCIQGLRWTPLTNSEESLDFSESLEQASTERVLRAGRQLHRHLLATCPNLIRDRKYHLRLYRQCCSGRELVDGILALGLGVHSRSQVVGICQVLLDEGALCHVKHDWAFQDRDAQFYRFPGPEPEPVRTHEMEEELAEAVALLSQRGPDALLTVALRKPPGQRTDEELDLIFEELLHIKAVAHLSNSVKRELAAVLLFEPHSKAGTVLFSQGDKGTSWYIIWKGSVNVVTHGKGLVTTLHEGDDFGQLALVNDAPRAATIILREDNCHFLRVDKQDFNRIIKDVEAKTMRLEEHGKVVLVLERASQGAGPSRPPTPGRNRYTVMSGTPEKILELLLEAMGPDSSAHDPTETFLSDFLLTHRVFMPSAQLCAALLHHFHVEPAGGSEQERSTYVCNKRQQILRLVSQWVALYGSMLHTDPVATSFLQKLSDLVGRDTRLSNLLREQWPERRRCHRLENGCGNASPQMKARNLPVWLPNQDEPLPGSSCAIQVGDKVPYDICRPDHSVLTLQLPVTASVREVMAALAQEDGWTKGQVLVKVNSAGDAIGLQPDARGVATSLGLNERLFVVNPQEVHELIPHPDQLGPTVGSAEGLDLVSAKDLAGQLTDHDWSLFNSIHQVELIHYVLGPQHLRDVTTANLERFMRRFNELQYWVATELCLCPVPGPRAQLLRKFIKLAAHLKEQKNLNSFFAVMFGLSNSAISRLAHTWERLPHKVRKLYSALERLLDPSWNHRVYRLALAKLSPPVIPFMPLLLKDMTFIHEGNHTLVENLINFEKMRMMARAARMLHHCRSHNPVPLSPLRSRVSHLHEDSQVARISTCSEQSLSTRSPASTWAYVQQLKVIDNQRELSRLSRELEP
EPAC2 ant val = validation of human EPAC2 antagonists; Potency, µM (highest dose often 112 µM), without a hit: top-dose activity, negative = inhibition, hits mostly inhibitors; hit rate 1.7% among 16,000; EPAC2 Rap1B BODIPY-GDP exchange, fluorescence;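 also: 100% = activation by cAMP agonist control; nearly all actives have a fitted effect of over 40% in size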
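Normalized against a 6.5 mM cAMP agonist control, compounds were tested on 100 nM EPAC2 exchanging Rap1B-bound BODIPY-GDP (250 nM) for 50 uM GDP. Fluorescence drop (ex 480, em 540 nm) was tracked at room temperature over 30 min at 5-min intervals.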
Numbers without * were called inactive; i = inactive; ? = inconclusive; ! = not active in a repeat; [ ] = dose if it differs, or a comment. Calls follow the shape of the dose curve; as a rule, active = well fitted curve in the direction sought with a large enough effect; inconclusive = small, poorly fitted or top-dose-only effect, or another doubt; inactive = no such curve, though single readings can be large; an effect the other way counts as inactive or inconclusive. Unless noted, % is scaled to controls: 0 for no effect and ±100 for the full control effect; potency is read from the fitted curve at half-maximal effect.

SMILES	EPAC1 ag val	EPAC2 ant val
Cc1oc(-c2ccccc2NC(=O)C2CCC2)nc1CNC(=O)c1cccc(C(F)(F)F)c1	13%	-36%
COC(=O)C1=C(C)NC(C)=C(C(=O)O[C@@H]2CCCN(Cc3ccccc3)C2)[C@@H]1c1cccc([N+](=O)[O-])c1	?	-25%
CN(C)c1ncc2nc(-c3cccs3)c(=O)n(CCC#N)c2n1	100µM*	113%
Cc1cccc(C)c1NC(=O)C(C)N (centres undefined)	89µM*!	-13%
COC(=O)C1CCN(Cc2ccc3c(c2)CN(C(=O)c2cc(-c4ccc(C)o4)[nH]n2)CCO3)CC1	-5%	?
COCCn1c(=O)c(-c2cccs2)nc2cnc(N3CCOCC3)nc21	112µM*	15%
COc1ccccc1C1CN(Cc2cccc(C)n2)Cc2ccccc2O1 (centres undefined)	15%	?
CN1CCN(CCCN2c3ccccc3Sc3ccc(Cl)cc32)CC1	14%	35µM*!
O=C(c1cnccn1)N1CCC[C@@]2(CCN(C(c3ccccc3)c3ccccc3)C2)C1	7%	50µM*
c1ccc(CCNc2nc(-c3ccccc3)cs2)cc1	100µM*	-14%
CC(C)C(=O)OCC(=O)[C@@]12O[C@H](C3CCCCC3)O[C@@H]1C[C@H]1[C@@H]3CCC4=CC(=O)C=C[C@]4(C)[C@H]3[C@@H](O)C[C@@]12C	-16%	4%
CO[C@@H]1[C@@H](O[C@@H]2O[C@H](C)[C@@H](O[C@H]3C[C@@](C)(O)[C@@H](OC(=O)CC(C)C)[C@H](C)O3)[C@H](N(C)C)[C@H]2O)[C@@H](CC=O)C[C@@H](C)[C@@H](O)/C=C/C=C/C[C@@H](C)OC(=O)C[C@H]1O	0%	-4%
COc1ccc(-n2c(=O)c(-c3cccs3)nc3cnc(Nc4cccc(OC)c4)nc32)cc1	100µM*	28%
CN(C)CC(C)(O)c1ccc2c(c1)CN(Cc1cn(C)c3ccccc13)CCO2 (centres undefined)	0%	2%
CC1(C)CCC2=C(O1)c1ccccc1C(=O)C2=O	-7%	28µM*!
COc1cc(-c2coc3cc(OCc4ccccc4)c(OC)c(O)c3c2=O)cc(O)c1OC	112µM*	-18%
CCC(C)[C@H]1COCCS(=O)(=O)N1Cc1ccc(Cl)cc1Cl (some centres undefined)	-30%	28µM*
Cc1cnc(SCc2ccccn2)nc1C1CCCN(C(=O)c2noc3c2CCCC3)C1 (centres undefined)	-11%	?
COC(=O)Nc1nc2ccc(C(=O)c3ccccc3)cc2[nH]1	-26%	-11%[56.6 µM]
C[C@@]12C(=O)OC(=O)[C@@]1(C)C1CCC2O1	-33%	12%
C[C@@H](/C=C\c1cccc(Oc2ccc(F)cc2)c1)N(O)C(N)=O	-25%	25µM*
Cc1cc(-c2ccc(N=Nc3ccc4c(S(=O)(=O)O)cc(S(=O)(=O)O)c(N)c4c3O)c(C)c2)ccc1N=Nc1ccc2c(S(=O)(=O)O)cc(S(=O)(=O)O)c(N)c2c1O	-10%	32µM*!
CC(C)c1ccc(CN2CCC3(CCC(CNC(=O)c4ccn(C)n4)O3)CC2)cc1 (centres undefined)	-13%	-22%
Brc1c(Br)c(Br)c2[nH]cnc2c1Br	-9%	-1%
Cc1cc(-c2cc(F)cc3c2OC(CNC(=O)CCn2cncn2)C3)ccc1F (centres undefined)	6%	79µM*
SMILES	EPAC1 ag val	EPAC2 ant val
CC(=O)N[C@@H](C=O)[C@H](O)[C@H](O)[C@@H](O)CO	29%	2%
COc1cccc(Nc2ncc3nc(-c4cccs4)c(=O)n(-c4ccccc4)c3n2)c1	112µM*	355%
COc1ccc(C(=O)c2ccccc2)c(O)c1	-21%	40µM*!
CCCCC[C@H](O)/C=C/[C@H]1[C@H](O)CC(=O)[C@@H]1CCCCCCC(=O)O	-15%	14µM*!
COC(=O)N1CCC2(CCCN(Cc3cc(C(F)(F)F)cc(C(F)(F)F)c3)C2)CC1	-28%	-25%
CC[C@@H]1/C=C(\C)C[C@H](C)C[C@H](OC)[C@H]2O[C@@](O)(C(=O)C(=O)N3CCCC[C@H]3C(=O)O[C@H](/C(C)=C/[C@@H]3CC[C@@H](Cl)[C@H](OC)C3)[C@H](C)[C@@H](O)CC1=O)[C@H](C)C[C@@H]2OC	9%	11%
O=c1c(-c2cc(F)cc(F)c2)nc2cnc(N3CCOCC3)nc2n1-c1ccccc1	112µM*	-9%
CN1CCN(c2ncc3nc(-c4cn(C)c5ccccc45)c(=O)n(CCc4ccccc4)c3n2)CC1	-7%	-25%
COCC(=O)Nc1cc(C(=O)N2CCc3c([nH]c4ccccc34)C2)cc2nc(-c3ccccc3)n(C)c12	1%	?
CC1(C)C(\C=C/C=C\C=C/C=C2/N(CCCCS(=O)(=O)O)c3ccc4ccccc4c3C2(C)C)=[N+](CCCCS(=O)(=O)[O-])c2ccc3ccccc3c21	?	-28%
COc1ccc2ccc(=O)oc2c1CC=C(C)C	-40%	?
C[C@H](CSC(=O)c1ccccc1)C(=O)N1C[C@@H](Sc2ccccc2)C[C@H]1C(=O)O	-21%	5%
COc1cccc(Nc2ncc3ncc(=O)n(Cc4cccs4)c3n2)c1	112µM*	-14%
C[C@@H]1C[C@H]2[C@@H]3CCC4=CC(=O)C=C[C@]4(C)[C@@]3(F)[C@@H](O)C[C@]2(C)[C@@]1(O)C(=O)COC(=O)c1cccc(S(=O)(=O)O)c1	8%	35%
CN(Cc1cnc2ccccn12)C(=O)c1cc(NC(=O)c2ccccc2)cc2ncn(C3CCCC3)c12	24%	-33%
COC(=O)C1=C(C)NC(C)=C(C(=O)OCC(C)C)C1c1ccccc1[N+](=O)[O-] (centres undefined)	-72%	?
